Inconclusive results are not listed. Calls of active or inactive are those of the source. Rule for the calls: active = hit-call score of the fitted dose curve at least 0.9, where 1 is the maximum; inconclusive = response in the unintended direction; inactive = score below 0.9.
Molecular target: Glucocorticoid receptor (Homo sapiens) (UniProt P04150)
Test: ATG_hGR_EcoTox2: Attagene TRANS-FACTORIAL EcoTox-2 HepG2 Assay for human Glucocorticoid Receptor (GR)
Experimental: ATG_EcoTox2 is a cell-based, multiplexed assay created by modifying the existing Attagene TRANS-FACTORIAL system to include a panel of nuclear receptors from some or all the following species: human (Homo sapiens), african clawed frog (Xenopus laevis), rainbow trout (Oncorhynchus mykiss), japanese medaka (Oryzias latipes), and zebrafish (Danio rerio). The ECOTOX2-FACTORIAL format uses HepG2, a human liver cell line, with measurements taken at 24 hours after chemical dosing in a 24-well plate. ATG_hGR_EcoTox2 is one of 29 assay components calculated in the ATG_EcoTox2 assay. It is designed to make measurements of mRNA induction, a form of inducible reporter, as detected with fluorescence intensity signals by Reverse transcription polymerase chain reaction (RT-PCR) and Capillary electrophoresis technology.The assay endpoint ATG_hGR_EcoTox2 was analyzed in the positive analysis fitting direction relative to DMSO as the negative control and baseline of activity. Using a type of inducible reporter, measures of mRNA for gain-of-signal activity can be used to understand the reporter gene at the transcription factor-level as they relate to the gene for glucocorticoid receptor. Furthermore, this assay endpoint can be referred to as a primary readout, because this assay has produced multiple assay endpoints where this one serves a reporter gene function. To generalize the intended target to other relatable targets, this assay endpoint is annotated to the nuclear receptor intended target family, where the subfamily is steroidal.
Human liver HepG2 cells are transiently transfected with multiple reporter transcription units (MRTUs) in 6-well plates using FuGene 6 reagent (Roche; 3 ml FuGene/1 mg DNA). The MRTU constructs are regulated by a cis-regulating element (promoter). Each RTU expresses a GAL4-UAS that regulates the transcription of a nearby target reporter gene sequence. A major difference between the CIS and TRANS system is that in CIS activities of endogenous TFs are measured, whereas the TRANS assay evaluates changes in activities of exogenous, chimeric NR-Gal4 proteins. […] At the end of 24 hour incubation, total RNA was isolated using TriZol reagent (Invitrogen). The isolated RNA is then reverse-transcribed using oligo(dT) primer and Mo-MLV reverse transcriptase (Invitrogen) with DNAse I (Ambion) treatment for 30 min. The one-tenth of the produced cDNA was amplified by PCR using Taq DNA polymerase (Invitrogen) and two reporter sequence-specific primers. […] The fragments were purified using Qiaquick PCR columns (Qiagen), analyzed on an ABI 3130xL genetic analyzer (Applied Biosystems) with peak positions identified by using a set of X-rhodamine (ROX)-labeled MapMarker1000 molecular weight standards (BioVentures). […]

Chain of Glucocorticoid receptor (Homo sapiens) (P04150 whole entry, looked up): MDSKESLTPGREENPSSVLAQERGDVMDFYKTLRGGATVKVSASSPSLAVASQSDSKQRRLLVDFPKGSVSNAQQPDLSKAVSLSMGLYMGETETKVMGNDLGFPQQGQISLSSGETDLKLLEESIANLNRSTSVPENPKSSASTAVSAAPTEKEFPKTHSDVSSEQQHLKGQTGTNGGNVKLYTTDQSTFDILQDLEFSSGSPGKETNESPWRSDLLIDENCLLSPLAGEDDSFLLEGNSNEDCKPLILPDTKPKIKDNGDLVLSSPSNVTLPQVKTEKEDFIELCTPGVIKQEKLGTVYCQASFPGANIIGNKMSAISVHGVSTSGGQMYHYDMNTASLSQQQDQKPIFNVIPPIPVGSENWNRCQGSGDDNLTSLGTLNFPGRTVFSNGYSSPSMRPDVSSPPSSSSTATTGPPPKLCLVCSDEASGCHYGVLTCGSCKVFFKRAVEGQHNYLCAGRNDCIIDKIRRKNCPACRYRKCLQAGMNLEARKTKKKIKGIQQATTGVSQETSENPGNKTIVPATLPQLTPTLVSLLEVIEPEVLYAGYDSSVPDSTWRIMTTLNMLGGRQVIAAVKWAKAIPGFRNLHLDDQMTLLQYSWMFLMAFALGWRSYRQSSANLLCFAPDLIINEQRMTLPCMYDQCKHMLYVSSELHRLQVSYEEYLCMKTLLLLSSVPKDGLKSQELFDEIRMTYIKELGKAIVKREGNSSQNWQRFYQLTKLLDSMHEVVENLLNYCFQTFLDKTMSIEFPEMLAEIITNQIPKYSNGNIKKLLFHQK

SMILES	outcome	AC50
O=P(Oc1ccccc1)(Oc1ccccc1)Oc1ccccc1	inactive	
CC(c1cc2ccccc2s1)N(O)C(N)=O (centres undefined)		50 µM (active)
CCCCOCN(C(=O)CCl)c1c(CC)cccc1CC	inactive	
CC(C)(Oc1ccc(Cl)cc1)C(=O)O	inactive	
